PubChem BioAssay AID2242 (National Center for Advancing Translational Sciences (NCATS), 2010)
Values joined by “and” are separate entries in the source; they are usually repeats but may differ in a detail not shown here. Identical values can stand only once. Among all 200,000 compounds or so, about 720 (0.36%) were called active. Roughly 8% stayed inconclusive and do not appear here. Calls come from the whole dose curve; as a rule, active = well fitted activation curve with a large enough effect; inconclusive = small, poorly fitted or top-dose-only effect, or effect the other way, or another doubt; inactive = flat fitted curve, though single readings scatter. The list shows a part of the results.

molecular target: Lysosomal alpha-glucosidase (Homo sapiens) (UniProt P10253); assay: qHTS Assay for Activators of Human alpha-Glucosidase as a Potential Chaperone Treatment of Pompe Disease; details: purified enzyme, 4-MU-alpha-glucoside fluorescence, 20 min; series mostly up to 76.9 µM; note: nearly all actives have a fitted effect of over 80% in size
Description: NIH Chemical Genomics Center [NCGC] NIH Molecular Libraries Probe Production centers Network [MLPCN] MLPCN Grant: 1R03MH084841-01 Assay Submitter (PI): Wei Zheng NCGC Assay Overview: Alpha-glucosidase is responsible for hydrolysis of terminal, non-reducing 1,4-linked alpha-D-glucose residues with release of alpha-D-glucose. It is a lysosomal hydrolase that is required for the degradation of a small percentage (1-3%) of cellular glycogen in human. Deficiency of this enzyme results in glycogen-storage disease type II (GSDII), also referred to as Pompe disease, an autosomal recessive disorder. Structurally normal glycogen is accumulated in lysosomes and cytoplasm in affected patients, primarily in muscle tissues. Excessive glycogen storage within lysosomes may interrupt normal functioning of other organelles and leads to cellular injury. In turn, this leads to enlargement and dysfunction of the entire organ involved (eg, cardiomyopathy and muscle weakness). It has reported that the improper folding and trafficking of alpha-glucosidase resulting from the genetic mutations may account for a significant number of Pompe patients. […] We optimized this alpha-glucosidase assay in 1536-well plate format for identifying the novel small molecule inhibitors with the structures other than the sugar analogs in order to develop the new pharmacological chaperones, but are also able to detect potential activators. In conjunction with assays against alpha-galactosidase (AID 1467), fluorogenic false positive compounds can be identified.
NCGC Assay Protocol Summary: This is a fluorogenic enzyme assay with 4-methylumbelliferyl-alpha-D-[…] as the substrate and human alpha-glucosidase as the enzyme preparation. Upon the hydrolysis of this fluorogenic substrate, the resulting product, 1. 4-methyllumbelliferone, can be excited at 365 nm and emits at 440 nm which can be detected by a standard fluorescence plate reader. Data were normalized to the controls for basal activity (without enzyme) and 100% activity (with enzyme). In the AC50 values were determined from concentration-response data modeled with the standard Hill equation. Assay buffer: 50 mM citric acid (titrated with potassium phosphate to pH 5.0), 0.005% Tween-20, pH 5.0. (pH 5.0 is an optimal condition for this enzyme assay) 1536-well assay protocol for the human alpha-glucosidase: (1) Add 2 ul/well of enzyme (4 nM final) (2) Add 23 nL compounds in DMSO solution. The final titration was 0.7 nM to 77 uM. (3) Add 1 ul of substrate (400 uM final) (4) Incubate at room temperature for 20 min. (5) Add 2 ul stop solution (1M NaOH and 1M Glycine mixture, pH 10) (6) Detect the assay plate in a ViewLux plate reader (PerkinElmer) with Ex=365 nm and Em=440nm. Keywords: Alpha-glucosidase, Pompe Disease, pharmacological chaperone, chaperone therapy, high throughput screening, alpha-glucosidase inhibitor, MLSMR, MLSCN, NIH Roadmap, qHTS and NCGC
Potency is the fitted concentration of half-maximal effect.

Potency, active:
O=C(c1cc2c(ccc3ccccc32)oc1=O)N1CCCC1 31.6 µM
COC(=O)C1=CN(Cc2ccc(OC)cc2)C=C(C(=O)OC)C1c1cccs1 25.1 µM
O=C(O)c1cc2c(ccc3ccccc32)oc1=O 35.5 µM
O=c1c(-c2nc3ccccc3s2)cccn1Cc1ccccc1 39.8 µM
Cc1cccc(S(=O)(=O)Nc2ccc(-c3nc4ccc(C)cc4s3)cc2)c1 31.6 µM
Cc1cccn2c(=O)c3cc(C(=O)NCCCN4CCCC4=O)n(C)c3nc12 35.5 µM
FC(F)(F)Oc1ccc(-c2cn3cccnc3n2)cc1 35.5 µM
COc1ccc(-c2cn3cccnc3n2)cc1 35.5 µM
Cc1ccc(Cn2cccc(-c3nc4ccccc4s3)c2=O)cc1 28.2 µM
O=c1oc2cc(O)ccc2c2c1CCCC2 35.5 µM
Cc1cc(NCCCN2CCOCC2)n2c(nc3ccccc32)c1C#N 31.6 µM
Cc1cccn2c(=O)c3cc(C(=O)N4CCN(C(=O)c5ccco5)CC4)n(C)c3nc12 35.5 µM
CCc1cc2c3c(c(=O)oc2cc1O)CCCC3 28.2 µM
CC(OC(=O)c1cc2c(ccc3ccccc32)oc1=O)c1nc2ccccc2s1 (stereo not given) 28.2 µM
COc1cc(=O)n(C)c2cc(N(C)C)ccc12 31.6 µM
C=CCn1c(-c2ccc(OC)cc2)nc2nc3ccccc3nc21 35.5 µM
CC(=O)Nc1cc2ccc(OC(C)=O)cc2oc1=O 35.5 µM
CCCn1c(-c2cccs2)nc2nc3ccccc3nc21 35.5 µM
Cc1[nH]c2ccccc2c1C(O)CN1CCN(c2cccc(C(F)(F)F)c2)CC1 (stereo not given) 35.5 µM
Cc1ccc2nc3c(cc(C(=O)NCCCn4ccnc4)n3C)c(=O)n2c1 35.5 µM
CC(C)Cn1c(-c2cccs2)nc2nc3ccccc3nc21 35.5 µM
CCOC(=O)c1cc2c(ccc3ccccc32)oc1=O 35.5 µM
Cc1cccc(-n2c3nc(=O)[nH]c(=O)c-3cc3c(C)nn(-c4ccccc4)c32)c1 20 µM
COCCCn1cnc2oc3nc4ccccc4nc3c2c1=O 35.5 µM
N=c1oc2cc(O)ccc2cc1C(=O)Nc1ccccn1 35.5 µM
COc1cc2nc(N3CCN(C(=O)C4COc5ccccc5O4)CC3)nc(N)c2cc1OC (stereo not given) 39.8 µM
O=c1c(-c2nc3ccccc3s2)cccn1Cc1ccc(Cl)c(Cl)c1 28.2 µM
O=C(O)C(=O)/C(=C\c1cccc(Cl)c1)c1ccc2ccccc2n1 28.2 µM
Cc1ccc(-c2cc(C(=O)NCCCn3ccnc3)c3ccccc3n2)s1 28.2 µM
CC1(C)CN(c2ccc(-c3ccnc4ncnn34)cc2)C1=O 28.2 µM
O=C(NCCc1ccccc1)c1cnc2ccccn2c1=O 25.1 µM
C=CCn1c(-c2cccs2)nc2nc3ccccc3nc21 35.5 µM
Cc1ccc(-c2cn3cccnc3n2)cc1 35.5 µM
CC(=O)Nc1cc2c(ccc3ccccc32)oc1=O 25.1 µM
Cc1ccc(-n2c3nc(=O)[nH]c(=O)c-3cc3c(C)nn(-c4ccccc4)c32)c(C)c1 25.1 µM
Cc1cccc(-n2c3nc(=O)[nH]c(=O)c-3cc3c(C)nn(-c4ccccc4)c32)c1C 22.4 µM
CCOC(=O)c1cccc(-n2c(-c3ccc(OC)cc3)nc3nc4ccccc4nc32)c1 5.01 µM
CC(C)c1cc(NCCCN2CCOCC2)n2c(nc3ccccc32)c1C#N 31.6 µM
COc1cc2nc(N(C)CCCNC(=O)C3CCCO3)nc(N)c2cc1OC (stereo not given) 35.5 µM
Nc1cc(C(=O)O)c(Oc2ccc(Cl)cc2Cl)cc1C(=O)O 35.5 µM
N#Cc1c(C(F)(F)F)cc(-c2cccs2)nc1SCc1cccnc1 35.5 µM
O=c1c(-c2nc3ccccc3s2)cccn1Cc1ccc(Cl)cc1 10 µM
COc1cc2nc(N3CCN(C(=O)C4CCCO4)CC3)nc(N)c2cc1OC (stereo not given) 35.5 µM and 39.8 µM
N=c1oc2cc(O)ccc2cc1C(=O)Nc1nc2ccccc2s1 35.5 µM
COc1ccc(-c2c(C#N)c(N)nc3c2CCc2ccccc2-3)cc1OC 35.5 µM
COC(=O)C1=CN(Cc2ccc(OC)cc2)C=C(C(=O)OC)C1c1ccsc1 25.1 µM
Cc1ccc2nc3c(cc(C(=O)NCC4CCCO4)c(=N)n3CCCOC(C)C)c(=O)n2c1 (stereo not given) 31.6 µM
COCCN1C=C(C(=O)OC)C(c2ccccc2Cl)C(C(=O)OC)=C1 31.6 µM
CCC(C)n1c(-c2cccs2)nc2nc3ccccc3nc21 (stereo not given) 35.5 µM
CC(C)(C)OC(=O)c1c(N)n(CCCN2CCCC2=O)c2nc3ccccc3nc12 31.6 µM
COc1ccc(-c2cn3cccnc3n2)cc1Br 35.5 µM
CSc1nc2oc3c(c2c2nncn12)CC(C)(C)SC3 39.8 µM
Cc1cc(=O)oc2cc(OC(=O)c3ccccc3)ccc12 25.1 µM
CCN1C=C(C(=O)OC)C(c2cccc(C)c2)C(C(=O)OC)=C1 35.5 µM
C=CCNc1oc(-c2cccc3ccccc23)nc1C#N 31.6 µM
CCN1CCN(C(=O)c2cc3c(=O)n4ccccc4nc3n2Cc2ccccc2)CC1 31.6 µM
CC(C)N(C(=O)COC(=O)c1cc(Cl)cc(Cl)c1N)C(C)C 35.5 µM
N=c1oc2ccc3ccccc3c2cc1-c1nnc2n1CCCCC2 35.5 µM
Cc1csc2ncc(C(=O)Nc3ccon3)c(=O)n12 35.5 µM
COCCn1c(N)c(C#N)c2nc3ccccc3nc21 35.5 µM
CN1C(=O)c2ccccc2N(C)C1c1ccccc1Cl (stereo not given) 39.8 µM
CCCCN(C(=O)NC(=O)C1=C(N2CCOCC2)/C(=C/c2ccccc2)CC1)S(C)(=O)=O 31.6 µM
CCOC(=O)C1=CN(CC2CCCO2)C=C(C(=O)OCC)C1c1ccccc1C(F)(F)F (stereo not given) 35.5 µM
O=c1oc2c(CN3CCOCC3)c(O)c(Cl)cc2c2c1CCC2 35.5 µM
Cn1c(C(=O)N2CCc3ccccc3C2)cc2c(=O)n3ccccc3nc21 31.6 µM
COCCN(CCOC)Cc1c(O)ccc2c3c(c(=O)oc12)CCC3 35.5 µM
COC(=O)c1ccc2nc(Nc3nc4c(F)cc(F)cc4s3)sc2c1 6.31 µM
COCCNC(=O)c1c(N)n(CCCn2ccnc2)c2nc3ccccc3nc12 35.5 µM
O=c1oc2c(CN3CCN(CCO)CC3)c(O)ccc2cc1-c1ccccn1 31.6 µM
COC(=O)C1=CN(CCCN2CCCC2=O)C=C(C(=O)OC)C1c1cccs1 39.8 µM
CCc1cc(=O)oc2c(C)c(O)c(CN(C)C)cc12 35.5 µM
Cc1c(O)ccc2c3c(c(=O)oc12)CCCC3 35.5 µM
CCSc1ccc(-c2nn(-c3ccccc3)cc2/C=C(/C#N)C(=O)NCCCOC)cc1 35.5 µM
CC1=C(C(=O)Nc2ccccn2)C(c2cn(C)nc2C)C2=C(CCCC2=O)N1 (stereo not given) 28.2 µM
CCc1c(C)c2cc(Cl)c(O)c(CN(CC)CC)c2oc1=O 35.5 µM
COC(=O)Cc1cc(=O)oc2cc(O)ccc12 35.5 µM
c1coc(CNc2nc(N3CCCCC3)nc3ccccc23)c1 39.8 µM
CCOc1ccccc1C1C(C(=O)OC)=CN(C)C=C1C(=O)OC 35.5 µM
COC(=O)C1=CNC=C(C(=O)OC)C1c1ccccc1Cl 31.6 µM
Cc1c(O)ccc2c(CN3CCN(CCO)CC3)cc(=O)oc12 35.5 µM
CCN(CC)CCCNC(=O)CCC(=O)Nc1ccc2nc(N3CCC(C)CC3)cc(C)c2c1 39.8 µM
Cc1cccn2c(=O)c3cc(C#N)c(=O)n(CC4CCCO4)c3nc12 (stereo not given) 10 µM
CCCc1cc(=O)oc2c(CN3CCCC3)c(O)ccc12 35.5 µM
Cc1cc(=O)n2cccc(O)c2n1 25.1 µM
COc1cc(C(=O)Nc2sc3c(c2C(=O)NCc2ccco2)CCCC3)cc(OC)c1OC 28.2 µM
N#Cc1cnn2c3c(cnc12)C(=O)N1CCc2ccccc2C1C3 (stereo not given) 3.98 µM
CC1CCCN(CCCNC(=O)c2coc3nc4ccccc4nc23)C1 (stereo not given) 22.4 µM
CCCc1cc(=O)oc2c(C)c(O)c(CN3CCCCC3)cc12 17.8 µM
CCOC(=O)c1cnc2c(-c3ccc(F)cc3)cnn2c1C(F)(F)F 31.6 µM
N#Cc1c(-c2ccco2)cc(-c2ccccn2)nc1N 28.2 µM
COC(=O)Cc1c(C)c2ccc(OC(=O)c3ccco3)cc2oc1=O 35.5 µM
COC(=O)c1ccc2c(=O)n(CCCCCC(=O)NCc3ccccn3)c(=O)[nH]c2c1 31.6 µM
COc1ccc2cc3cc(C(=O)NCCN4CCN(c5ccccc5F)CC4)oc3nc2c1 35.5 µM
Cc1cc(-n2c(=O)c(C#N)cc3c(=O)n4ccccc4nc32)no1 35.5 µM
CCC(=O)Oc1ccc2c(c1)OC1(OC(C)=O)OC(C)CC1=C2C (stereo not given) 5.62 µM
